Data reported in PubChem BioAssay (NCATS).
Results filed as inconclusive are left out. Entries that show only a call come without a potency. Activity calls are given as the source filed them. Calls come from the whole dose curve; as a rule, active = well fitted inhibition curve with a large enough effect; inconclusive = small, poorly fitted or top-dose-only effect; inactive = no such curve, though single readings can be large or run the other way. Where a SMILES comes first, the peptide text is derived from it. Bridges are numbered along the chain shown (N, C = ends). [ ]: non-standard residue; d: D form. hArg = N=C(N)NCCCC[C@H](N)C(=O)O; Mpa = O=C(O)CCS

target: Cytochrome P450 3A7 (Homo sapiens) (UniProt P24462); experiment: Cytochrome P450 family 3 subfamily A member 7 (CYP3A7) small molecule antagonists: luciferase biochemical qHTS assay (AID 1963596); details: P450-Glo CYP3A7 enzyme luminescence, 1 h; series mostly up to 57.4 µM; note: nearly all actives have a fitted effect of over 40% in size
Text: National Center for Advancing Translational Sciences [NCATS] Assay Overview: Cytochrome P450 (CYP) enzymes are membrane-bound hemeproteins that play a key role in metabolism of drugs and xenobiotics. The CYP3A subfamily is the most abundant, representing 30% of the total adult hepatic CYP content, whereas CYP3A7 is found predominantly in human fetal liver and accounts up to 50% of the total fetal hepatic CYP content. Testing the effect of chemicals on CYP isozymes is useful to minimize the adverse drug reactions and toxicities in the drug development process. Chemicals were tested for their effect on CYP enzyme activities by using P450-Glo (TM) screening systems (Promega Corporation, Madison, WI). These systems provide a luminescent method containing proluciferin substrates and are converted to luciferin products by CYP isozymes. The luciferin products formed are detected with a luciferin detection reagent, and the amount of light produced is proportional to CYP activity. P450-Glo (TM) CYP3A7 screening system (Catalog. No. V8812) was used to detect the compounds that interfere with CYP3A7 activity. The positive control compound used for CYP3A7 assay is ketoconazole (Sigma-Aldrich, St. Louis, MO).
Assay Protocol Summary: Two ul of enzyme-substrate mix was dispensed into medium binding white/solid 1536-well plates (Greiner Bio-One North America Inc., Monroe, NC) using a Flying Reagent Dispenser (FRD, Aurora Discovery, San Diego, CA). Compounds dissolved in DMSO, and positive control (ketoconazole) were transferred to the assay plates at 23 nl using a Pintool station (Wako, San Diego, CA). The assay plates were incubated at room temperature for 10 min. Then 2 ul of NADPH regeneration solution was added to each well of the assay plates using an FRD and incubated at room temperature for 1 h. The reaction was stopped by adding 4 ul of detection reagent using an FRD and after 20 min incubation at room temperature the luminescence signal was measured using a ViewLux plate reader (Perkin Elmer, Shelton, CT). Data were expressed as relative luminescence units.
Potency is the fitted concentration of half-maximal effect.

Chain of Cytochrome P450 3A7 (Homo sapiens) (P24462 whole entry, looked up): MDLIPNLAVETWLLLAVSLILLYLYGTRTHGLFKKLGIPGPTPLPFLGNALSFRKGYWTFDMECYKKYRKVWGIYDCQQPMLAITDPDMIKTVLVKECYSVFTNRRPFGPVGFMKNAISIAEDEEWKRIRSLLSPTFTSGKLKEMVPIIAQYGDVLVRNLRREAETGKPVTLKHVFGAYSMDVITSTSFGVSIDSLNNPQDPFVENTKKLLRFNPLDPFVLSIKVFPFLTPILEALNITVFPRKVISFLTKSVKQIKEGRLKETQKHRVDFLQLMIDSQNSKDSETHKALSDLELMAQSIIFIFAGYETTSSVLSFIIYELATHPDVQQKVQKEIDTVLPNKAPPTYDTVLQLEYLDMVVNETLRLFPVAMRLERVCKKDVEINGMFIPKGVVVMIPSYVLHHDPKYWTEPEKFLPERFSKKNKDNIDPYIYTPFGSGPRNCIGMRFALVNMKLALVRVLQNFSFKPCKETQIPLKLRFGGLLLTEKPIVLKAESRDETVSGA

Structure (SMILES) | Potency
O=C(O)COc1nn(Cc2ccccc2)c2ccccc12 | inactive
Fc1ccc(-c2nc(-c3c(F)cccc3F)[nH]c2-c2ccncc2)cc1 | inactive
Cn1cnc([N+](=O)[O-])c1Sc1ncnc2nc[nH]c12 | inactive
NC(=O)C1(N2CCCCC2)CCN(CCCC(=O)c2ccc(F)cc2)CC1 | inactive
CNC(=O)CN(CCN(CCN(CC(=O)[O-])CC(=O)NC)CC(=O)[O-])CC(=O)[O-].O.[Gd+3] | inactive
Cn1c(N2CCCCS2(=O)=O)nc(C(=O)NCc2ccc(F)cc2)c(O)c1=O | inactive
COc1cnc(NS(=O)(=O)c2ccc(N)cc2)nc1 | inactive
COc1ccc(C2C(=O)c3ccccc3C2=O)cc1 | inactive
CCOc1cc(OCC)c(C(=O)CCC(=O)O)cc1OCC | inactive
CCN(CCCO)CCCOc1ccc2c(Nc3cc(CC(=O)Nc4cccc(F)c4)[nH]n3)ncnc2c1 | 14.1 µM (active)
Cc1ccc(S(=O)(=O)N2CCc3cc(C(=O)Nc4ccc(C(F)(F)F)cc4)ccc32)cc1 | inactive
O=C(O)C(=O)Nc1cccc(-c2nn[nH]n2)c1 | inactive
C[C@H]1[C@H](NC(=O)/C(=N/OC(C)(C)C(=O)O)c2csc(N)n2)C(=O)N1S(=O)(=O)O (stereo in doubt) | inactive
O=[N+]([O-])c1nccn1CO[C@@H](CO)[C@H](O)CO | inactive
COc1nccc(-c2c(-c3ccc(F)cc3)ncn2C2CCC(O)CC2)n1 (stereo not given) | inactive
COc1ccc(-c2cc(C(F)F)nn2-c2ccc(S(N)(=O)=O)cc2)cc1F | inactive
CC1(C)S[C@@H]2[C@H](N=CN3CCCCCC3)C(=O)N2[C@H]1C(=O)O | inactive
CN(CCCOc1ccc(Cc2ccccc2)cc1)CCC(=O)O | inactive
CC(C)(C)NC[C@H](O)COc1nsnc1N1CCOCC1 | inactive
CC1(C)CC(=O)c2c(C(F)(F)F)nn(-c3ccc(C(N)=O)c(NC4CCC(OC(=O)CN)CC4)c3)c2C1 (stereo not given) | 15.1 µM (active)

Structure (SMILES) | Potency
CO/N=C(/C(=O)N[C@@H]1C(=O)N2C(C(=O)[O-])=C(C[n+]3ccn4ncccc43)CS[C@H]12)c1nsc(N)n1 | inactive
C[N+](C)(C)CC(=O)O | inactive
CC1(C)[C@@H](OC(=O)CCC(=O)O)CC[C@]2(C)[C@H]3C(=O)C=C4[C@@H]5C[C@@](C)(C(=O)O)CC[C@]5(C)CC[C@@]4(C)[C@]3(C)CC[C@@H]12 | inactive
C=Cc1c(C)c2cc3[nH]c(cc4nc(cc5nc(cc1[nH]2)C(C)=C5CCC(=O)O)C(CCC(=O)O)=C4C)c(C)c3C=C | inactive
NC(=O)[C@@H]1CSSCCC(=O)N[C@@H](CCCCN=C(N)N)C(=O)NCC(=O)N[C@@H](CC(=O)O)C(=O)N[C@@H](Cc2c[nH]c3ccccc23)C(=O)N2CCC[C@H]2C(=O)N1 ([Mpa][hArg]GDWPC-NH2; disulfide 1-7) | inactive
O=Cc1ccccc1C=O | inactive
CC(=O)Nc1c(I)cc(I)c(C(=O)O)c1I | inactive
C[C@@H](Nc1cc(NS(=O)(=O)N2CCC2)nc(SCc2cccc(F)c2F)n1)[C@@H](O)CO | inactive
O=C(O)[C@@H]1CCCN1 | inactive
O=C(O)CNC(=O)c1ccccc1I | inactive
CCNC(=O)Nc1ccc2ncc(Nc3ccc(C)cc3)nc2n1 | inactive
Cc1nc(-c2cn3c(n2)-c2ccc(-c4cnn(C(C)(C)C(N)=O)c4)cc2OCC3)n(C(C)C)n1 | inactive
CC1(C)OC(=O)Nc2ccc(Br)cc21 | inactive
COc1ccc(-c2ccc3cc(C(=O)O)ccc3c2)cc1C12CC3CC(CC(C3)C1)C2 | inactive
CC(=O)Nc1c(I)c(NC(C)=O)c(I)c(C(=O)O)c1I | inactive
CN(Cc1cnc2nc(N)nc(N)c2n1)c1ccc(C(=O)N[C@@H](CCC(=O)O)C(=O)O)cc1 | inactive
O=C(N[C@@H]1CCCc2c1cnn2-c1ccc(F)cc1F)c1ccccn1 | inactive
NC(=O)NS(=O)(=O)c1ccc(Cl)cc1 | inactive
O=C(CCCl)NCc1ccccc1 | inactive
O=C(O)CCCCC1CCSS1 (stereo not given) | inactive
